CSC inhib: cancer stem cell viability inhibitors, primary screen, luminescence | cancer stem cell-like cells viability | inhibition, % at 7.5 µM | hit rate 1.1% among 300,000; in the data active = inhibition above about 75%; inconclusive = no clear call, values can overlap the other calls; tested in HMLE shEcad cells
SKKanGAS inh: S. pyogenes SKKanGAS growth inhibitors in kanamycin, primary screen, streptokinase expression inhibitor project, SKKanGAS strain, BacTiter-Glo luminescence. 6 h. inhibition, % at 7.5 µM. hit rate 1.3% among 300,000. AID 1662, 2009;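 active = mean replicate score, as percent of positive control median, at least 50; inconclusive = mean below 50 but one replicate at or above 50; inactive = mean and every replicate below 50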;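 note: strain carries kanamycin resistance gene driven by streptokinase promoter and grows in 40 µg/ml kanamycin; loss of luminescence reflects streptokinase promoter inhibition or plain growth inhibition; 0% = median of DMSO wells and 100% = positive control at its reference dose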
IEC-6 tox: cytotoxicity in IEC-6 intestinal epithelial cells, primary screen, cytotoxicity control for KLF5 inhibitor project, cell-based, luminescence; hit rate 0.78% among 290,000; inhibition, % at 5 µM; IEC-6 cytotoxicity, luminescence viability; in the data active = inhibition above about 22%;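 note: 0% = plate median of test compound wells and 100% = cytotoxic reference compound wells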
aSyn UTR inh: MLPCN primary screen, SNCA 5' untranslated region; alpha-synuclein 5'UTR reporter, inhibitor activity; inhibition, % (tested at 7.5 µM); hit rate 0.82% among 300,000; AID 1813, 2009; in the data active = inhibition above about 60%; inconclusive = no clear call, values can overlap the other calls;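 note: H4 neuroglioblastoma cells stably carrying SNCA 5'UTR luciferase fusion; 0% = DMSO wells and 100% = positive control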
KLF5 inhibitor: KLF5 expression inhibitors, primary screen, DLD-1 cells, luminescence; DLD-1 KLF5 promoter-luciferase reporter; inhibition, % at 5 µM; hit rate 0.23% among 290,000;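 active = inhibition above a per-plate limit of that plate's mean compound inhibition plus 3 SD, cut at about 60% in these data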;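 note: 0% = DMSO wells and 100% = LY294002 at 200 µM; higher means less KLF5 promoter-driven luciferase light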
Starred values were filed as active, the others as inactive; ? = inconclusive; / = no result shown. Shown are actives, neighbours in structure and some others; about 3% of the full set was active somewhere.

SMILES	CSC inhib	SKKanGAS inh	IEC-6 tox	aSyn UTR inh	KLF5 inhibitor
CC(=O)Nc1cccc(NC(=S)Nc2cccc3ccccc23)c1	-2	9	6	-116	-106
COc1ccc(C)cc1NC(=O)NNC(=O)c1cc2ccccc2cc1O	6	-1	-3	5	-23
O=C(/C=C/c1cccc(Br)c1)c1ccc2c(c1)OCO2	78*	28	-3	-72	-42
CCOC(=O)C1=Nc2ccccc2C1=[N+]=[N-]	-4	103*	-2	21	-15
Cc1ccccc1OCC(=O)Nc1ccccc1N1CCCCC1	63	57*	-2	47	-4
O=C(Nc1nnc(C2=COCCO2)o1)c1ccc(Cl)cc1	1	26	0	-2	-28
O=C(N/N=C/c1ccc[nH]1)c1ccccc1OCc1ccc(F)cc1	-6	-8	-1	11	-18
COc1cc2c(cc1NC(=O)Nc1cccc(C)c1)oc1ccccc12	20	-4	0	-23	-18
NNc1nc(Nc2ccc([N+](=O)[O-])cc2)nc(N2CCCCCC2)n1	1	82*	3	-41	-9
Cc1cccc(OCC(=O)Nc2ccccc2N2CCCC2)c1C	80*	20	/	2	/
COc1ccc(/C=C2\SC(=S)N(Cc3cccnc3)C2=O)cc1C	80*	-14	3	-127	23
O=C(N/N=C/c1c(O)ccc2ccccc12)c1ccc(CO)nc1	87*	11	4	51	41
CCN1CCN(c2cc(C)c3cc(NC(=O)c4cc(OC)cc(OC)c4)ccc3n2)CC1	8	3	12	-98	-49
COc1ccc(-c2ccc(NC(=O)c3ccc(Br)o3)cc2)nn1	23	3	/	-110	/
CNC(C)C(=O)NC(C(=O)N1CCCC1C(=O)NC1CCCc2ccccc21)C(C)C (centres undefined)	13	/	/	/	/
COc1cc2cc(-c3ccc(OC)c(OC)c3C)nc(N)c2cc1OC	63	0	/	96*	/
COc1ccc(-n2c(C)cc(C(=O)CCl)c2C)cc1	95*	-20	-2	65*	-53
O=C(NCc1nc2ccccc2[nH]1)c1ccco1	-7	-3	-6	-32	-25
Cc1ccc2nc(-c3cc(N)cc(N)c3)oc2c1	2	8	-8	62*	-7
CCCSc1nsc(NC(=O)CC)n1	-9	6	1	-135	-99
Cc1nn(C)c(C(=O)Nc2ccn(C34CC5CC(CC(C5)C3)C4)n2)c1[N+](=O)[O-]	9	-17	2	18	14
S=C(Nc1cccc(Cl)c1)N(CCCN1CCCC1)Cc1cccn1Cc1ccc(Cl)cc1	96*	-21	2	-21	-32
COc1ccc(OC)c(NC(=O)CS(=O)(=O)Cc2ccccc2)c1	/	-3	2	11	-30
CC(C)COCc1ccc(O)c2ncccc12	10	83*	-2	96*	-15
O=S(=O)([N-]c1nc2ccccc2nc1-[n+]1ccc(CCCc2ccccc2)cc1)c1cccs1	11	8	2	-7	-8
SMILES	CSC inhib	SKKanGAS inh	IEC-6 tox	aSyn UTR inh	KLF5 inhibitor
CCCCn1c(SCC(N)=O)nc2sc3c(c2c1=O)CCC3	99*	6	4	-2	-20
N#C/C(=C(/O)c1ccccc1F)c1nc2cc(C(F)(F)F)ccc2s1	18	11	2	/	-36
CCOC(=O)c1c(NC(=O)/C=C/C(=O)O)sc(C)c1-c1ccc(Cl)cc1	75*	2	-1	-21	-24
O=C(/C=C/c1cn(-c2ccccc2)nc1-c1ccc2c(c1)OCCO2)NCCO	9	7	8	29	-14
S=c1[nH]nc(-c2ccco2)n1/N=C/C(Cl)=C/c1ccccc1	83*	26	-4	-172	-110
Clc1ccc2nc(-c3ccc4c(c3)OCO4)cn2c1	38	-5	21	57	15
CCOC(=O)c1cnc(-n2nc(C)cc2C)nc1Nc1ccccc1OC	/	/	3	/	-8
CCNc1nc(SCC(=O)Nc2ccc(Cl)c(Cl)c2)nc(N2CCOCC2)n1	-7	4	6	28	10
O=C(OC(c1ccc(NS(=O)(=O)c2ccccc2)cc1)(C(F)(F)F)C(F)(F)F)c1ccccc1	67	2	-2	11	-72
CCC(C)NC(=O)CN(c1ccc(Cl)c(Cl)c1)S(C)(=O)=O (centres undefined)	-10	-6	-2	-26	-33
Cc1snc(S(=O)(=O)/C(C#N)=N/Nc2cccc(C(F)(F)F)c2)c1C#N	88*	16	0	4	-5
CCC(=O)OCCCCCCOc1ccc(C(=O)O)cc1	-4	1	5	-8	-22
O=C(Nc1ccc(N2CCOCC2)cc1)c1cnccn1	-9	1	8	67*	44
CC1(C)CC(c2nc(-c3ccc(Cl)cc3)cs2)CCS1 (centres undefined)	28	65*	-10	12	-21
Cc1ccc(C(=O)Nc2nc(C)c(C(=O)Nc3ccc4c(c3)CCC4)s2)cc1	81*	33	16	-23	-48
O=C(CCCN1C(=O)/C(=C\c2cccs2)SC1=S)Nc1cc([N+](=O)[O-])ccc1O	28	73*	-6	-38	-25
O=C1NCCc2c1[nH]c1ccc([N+](=O)[O-])cc21	-2	-5	-3	70*	10
COc1ccc(Oc2nc(-c3ccccn3)nc3ccccc23)cc1	/	80*	12	-110	-35
COc1ccc(NS(=O)(=O)c2ccc(N3CCOCC3)c(N)c2)cc1	26	/	/	/	/
COc1ccc(N=Nc2nc(-c3ccccc3)c(-c3ccccc3)[nH]2)cc1	-2	20	2	-23	-2
Nc1cc(=O)[nH]c(SCC(=O)NC2CCCCCCC2)n1	-13	/	/	/	/
COc1cc(/C=C/C(=O)OCC(=O)N2CCC(C)CC2)ccc1O	-2	0	/	-7	/
COCCCNC1=C(Cl)C(=O)c2ccccc2C1=O	/	0	21	-30	-25
O=C(NNc1c2ccccc2nc2ccccc12)c1ccc(Cl)cc1	14	0	-1	-80	-4
O=C(Nc1ccc(F)cc1)c1cc(S(=O)(=O)N2CCOCC2)cs1	-1	1	11	-14	-30
Cc1sc2ncnc(OCC(=O)N3CCN(C(=O)c4ccco4)CC3)c2c1C	/	2	-4	-7	-35
Cc1nc2c(-c3ccccc3)c(C)[nH]n2c(=O)c1Cc1ccccc1	18	52*	4	16	-5
